In PubChem BioAssay (NCI):
Compounds without any hit were thinned out: in the full panel of roughly 79,000, 15% have a hit. Activity calls are given as the source filed them. No stated cut-off is given here; in the data, active means growth inhibition above about 70%; inactive means the rest. Where a SMILES comes first, the peptide text is derived from it. The star is where a group is joined. Boc = CC(C)(C)OC(=O)*

Legend:
[1] = NCI Yeast Anticancer Drug Screen. Data for the rad50 strain (AID 155);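 further: 0% = growth of vehicle-only cultures of the same strain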; details: S. cerevisiae rad50 strain growth inhibition; at 50.0 µM; stronger effect = higher value
In short: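 Cells are treated with compound, grown, and their growth is then scored against vehicle-only cultures of the same repair-deficient yeast strain.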

[2] = NCI Yeast Anticancer Drug Screen. Data for the mec2-1 strain (AID 157); details: S. cerevisiae mec2-1 strain, at 50.0 µM, stronger effect = higher value
In short: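 Each compound was tested on mec2-1 yeast, a strain altered in DNA damage repair or cell cycle control. Growth inhibition is reported relative to vehicle.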

[3] = NCI Yeast Anticancer Drug Screen. Data for the sgs1 mgt1 strain (AID 161);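 further: 0% = growth of cultures given vehicle only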; details: S. cerevisiae sgs1 mgt1 strain, at 50.0 µM, stronger effect = higher value
In short: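 Inhibition of yeast growth, normalised to vehicle-treated controls, is reported for a strain bearing genetic alterations in DNA damage repair.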

[4] = NCI Yeast Anticancer Drug Screen. Data for the cln2 rad14 strain (AID 165);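 further: 0% = growth equal to vehicle treated cultures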; details: S. cerevisiae cln2 rad14 strain, at 50.0 µM, stronger effect = higher value
In short: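 Test compounds were added to cln2 rad14 yeast cultures; inhibition of growth was then determined by comparison with vehicle treatment.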

[5] = NCI Yeast Anticancer Drug Screen. Data for the bub3 strain (AID 167); details: S. cerevisiae bub3 mutant strain, at 50.0 µM, stronger effect = higher value
In short: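 Part of a panel of yeast mutants defective in DNA damage repair or cell cycle regulation. Each strain is grown with compound, and inhibition is calculated relative to solvent-treated cultures.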

[6] = NCI Yeast Anticancer Drug Screen. Data for the mlh1 rad18 strain (AID 175); details: S. cerevisiae mlh1 rad18 strain growth inhibition; at 50.0 µM; stronger effect = higher value
In short: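 Inhibition values reflect reduced growth of mutant yeast versus vehicle-treated controls following compound exposure; the mutations affect DNA damage repair.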

Measured: growth inhibition

O=C1C(=Cc2ccco2)C(=O)C2CCCCC12 (configuration not stated)
inactive: [1] 6.8% | [2] -9% | [3] -10.8% | [4] 13% | [5] 2.4% | [6] 13.6%

O=C(N/N=C/c1ccc(Cl)cc1Cl)c1ccccc1
inactive: [1] -13.8% | [2] -1.65% | [3] -2.95% | [4] -5.1% | [5] -8.65% | [6] -3.9%

Cn1ccnc1CCc1c(Cl)cccc1Cl
inactive: [1] -19.9% | [2] -21.4% | [3] -47.1% | [4] 9.4% | [5] -16.2% | [6] -22.9%

O=C(Nc1ccc(C2=NCCN2)cc1)c1cncc(C(=O)Nc2ccc(C3=NCCN3)cc2)c1
inactive: [1] 5.2% | [2] 22.6% | [3] 16.4% | [4] 50% | [5] 8.95% | [6] 45.6%

COC(=O)c1ccccc1C1CN=NC12Cc1cc(C)ccc1C2=O (configuration not stated)
inactive: [1] -3.25% | [2] 14.2% | [3] -10.4% | [4] -34.4% | [5] -3.5% | [6] -14.8%

CCCCOC(=O)c1c(C)c(C)cc(C)c1C
inactive: [1] 18.4% | [2] -7.1% | [3] 6.3% | [4] 12.5% | [5] 5.75% | [6] -9.95%

CN(C)CCC(C(N)=O)c1ccccc1 (configuration not stated)
inactive: [1] 36.1% | [2] -1.7% | [3] -3.7% | [4] 38.9% | [5] -5.85% | [6] 18.1%

NC(Cc1ccccc1)C(=O)CCl (configuration not stated)
inactive: [1] 31.6% | [2] 29.8% | [3] 40.8% | [4] 18.4% | [5] 36.2% | [6] 46.5%

CCOC1=C2C(C)(CCC3[C@@]4(C)C=CC(=O)C(C)(C)C4CC(O)[C@@]23C)C(c2ccoc2)C1=O (some centres not stated)
inactive: [1] 54% | [2] 31% | [3] 45.5% | [4] 45.3% | [5] 20.1% | [6] 30.8%

O=C1c2ccccc2S(=O)(=O)c2cc(-c3nn[nH]n3)ccc21
inactive: [1] -2.6% | [2] -29.8% | [3] -22.8% | [4] 0.6% | [5] -13.7% | [6] -48%

Cc1ccccc1/C=N/Nc1ccc([N+](=O)[O-])cc1[N+](=O)[O-]
inactive: [1] -2.45% | [2] 13.4% | [3] -1.75% | [4] -35.1% | [5] -25.1% | [6] -11.8%

CSc1ncnc2ncn(C)c12
inactive: [1] 11.9% | [2] -2.6% | [3] 4.4% | [4] -9.95% | [5] 3.25% | [6] 1.75%

C=CC1CNCCC1CCC(=O)c1ccnc2ccc(OC)cc12 (configuration not stated)
inactive: [1] 7.75% | [2] -9.6% | [3] -1.2% | [4] 5.85% | [5] 1.15% | [6] 4.4%

O=C(Oc1cccc2ccccc12)c1ccccc1
inactive: [1] -10.4% | [2] 15.6% | [3] -5.2% | [4] -76.2% | [5] 6.25% | [6] -9.45%

O=C1NC(O)c2cccc(F)c2O1 (configuration not stated)
inactive: [1] 20.4% | [2] 6.3% | [3] 43.4% | [4] 31.5% | [5] 6.7% | [6] 58.9%

CCOC(=O)c1ccccc1NC
inactive: [1] -8.65% | [2] -7.4% | [3] -12.1% | [4] -4.9% | [5] -23.4% | [6] -26.1%

COc1ccc(C(C#N)NC23CC4CC(CC(C4)C2)C3)cc1OC (configuration not stated)
inactive: [1] -11.8% | [2] -19.8% | [3] -25.1% | [4] -15.2% | [5] -56.2% | [6] -19.5%

C=C1CC(C)(Cn2cnc3c(=O)[nH]cnc32)OC1=O (configuration not stated)
inactive: [1] 18.1% | [2] 22.7% | [3] 12.9% | [4] 8% | [5] 16.6% | [6] 21.6%

C/C(=N\NC(=O)CC(=O)N(C(=O)c1ccccc1Cl)c1ccc(C)cc1)c1ccc(Cl)cc1
inactive: [1] -0.5% | [2] -8.95% | [3] -25.4% | [4] -15.8% | [5] -4.25% | [6] -6.1%

CN1C(=O)C(CCCN=C(N)N)NC1=S (configuration not stated)
inactive: [1] -13.7% | [2] -2.4% | [3] -6.65% | [4] -12.2% | [5] -2.45% | [6] -13.6%

CCOC(=O)Cc1cc(C)c2ccccc2n1
inactive: [1] -7.75% | [2] -5.65% | [3] 4.3% | [4] -19.6% | [5] -9.4% | [6] 7.45%

CCCCCCCCCCCCSC1=CC(=O)C(SCCCCCCCCCCCC)=CC1=O
inactive: [1] -15.8% | [2] -6.55% | [3] -5.6% | [4] -13.2% | [5] -4.5% | [6] -34.1%

O=C1CCC(=O)N1CCc1cccc2ccccc12
inactive: [1] 5.45% | [2] -1.1% | [3] 30.4% | [4] 5.4% | [5] 2.4% | [6] -9.35%

NC(N)=N/N=C(/c1nc2ccc([N+](=O)[O-])cc2[nH]c1=O)C(O)c1ccco1 (configuration not stated)
inactive: [1] 10.1% | [2] -25% | [3] 0.25% | [4] 5.95% | [5] -15.3% | [6] 1.7%

CN=C(NN(C)C)c1ccc(NC(=O)c2ccc(C(=O)Nc3ccc(C(=NC)NN(C)C)cc3)cc2)cc1
inactive: [1] 8.4% | [2] 7.65% | [3] 10.8% | [4] 10.1% | [5] -13.8% | [6] 13.9%

CCCCCC(CCCCC)=C(C#N)C(=O)OCC
inactive: [1] -6.15% | [2] 21.1% | [3] 7.55% | [4] -19.4% | [5] 19.9% | [6] 25.8%

Cc1ccc(S(=O)(=O)c2ccc(C)cc2[N+](=O)[O-])cc1
inactive: [1] 21.8% | [2] -7.5% | [3] 18.5% | [4] -4.95% | [5] 45.7% | [6] -9.75%

CC1=C/C(=N\NC(N)=S)C(C(O)(C(F)(F)F)C(F)(F)F)C(C)(C)C1 (configuration not stated)
inactive: [1] 65.9% | [2] 30.6% | [3] 47% | [4] 20.2% | [5] 41.5% | [6] 59.8%

COC(=O)CC1(O)C(C=C(C)C)C(C(=O)OC)C(=O)C(C(=O)OC)C1C(=O)OC (configuration not stated)
inactive: [1] -10.8% | [2] -7.15% | [3] -28.9% | [4] -3.5% | [5] -32.2% | [6] -1.25%

O=[N+]([O-])c1ccc(C2ON2C2CCCCC2)cc1 (configuration not stated)
inactive: [1] -0.75% | [2] -2.55% | [3] 18.7% | [4] -22.3% | [5] -10.8% | [6] 5.3%

Cc1ccc(C(=O)c2c[nH]c(=O)[nH]c2=O)cc1
inactive: [1] 9.45% | [2] -20.2% | [3] -6.7% | [4] -6.5% | [5] -3.05% | [6] -21.9%

CCCCCCCCCCCCCCCCCCSc1ccc2ccccc2c1
inactive: [1] 37.5% | [2] -10.5% | [3] 20.4% | [4] -14.1% | [5] 0.6% | [6] -5.7%

CSc1ncc(Br)c(Sc2nccn2C)n1
inactive: [1] 11.4% | [2] 7.3% | [3] 14.3% | [4] 4.7% | [5] -12% | [6] 2.85%

Cc1csc2n(C)c(=O)c3ccccc3[n+]12
inactive: [1] 16.8% | [2] 9.4% | [3] -20.4% | [4] 4.65% | [5] -1.75% | [6] 32.8%

O=c1[nH]cnc2nc(-c3cccc([N+](=O)[O-])c3)[nH]c12
inactive: [1] -1% | [2] 30.9% | [3] 12.9% | [4] -13.8% | [5] 5.4% | [6] 24.9%

CC(C)C(NC(=O)OC(C)(C)C)C(=O)N1CCCC1C(=O)O (stereo not drawn) (Boc-Val-Pro-OH; configuration not given here)
inactive: [1] 11.8% | [2] -1.5% | [3] 18% | [4] 3.3% | [5] 2.3% | [6] 5.65%

NNC(=O)c1nnc(N)o1
inactive: [1] -11.6% | [2] -12.1% | [3] 7.25% | [4] -9.45% | [5] -11.7% | [6] 6.45%
